The nature of assay [1]: ATG_CMV_CIS: Attagene CIS-FACTORIAL HepG2 Assay for human CMV (Internal Marker) (AID 2282928).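 Note: endpoint acts as a background internal control marker rather than a target.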 The conditions noted are these: HepG2 CMV promoter reporter, transcription factor profiling; actives raise or lower the signal. The procedure, abridged:
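Bidirectional fits against DMSO are applied to reporter mRNA, read by RT-PCR with capillary electrophoresis, from HepG2 cells exposed 24 h. The endpoint serves as an internal CMV background marker within the cis-factorial reporter panel.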

A short description of assay [2]: ATG_DR4_LXR_CIS: Attagene CIS-FACTORIAL HepG2 Assay for human Liver X Receptor (LXR), DR4 submotif (AID 2282929). To be noted: HepG2 Attagene DR4 cis-reporter, mRNA transcription; actives raise or lower the signal. The procedure, abridged:
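HepG2 cells transiently transfected with cis-promoter-driven multiplexed reporter units (DR4 element) were dosed for 24 h. Reporter mRNA was quantified by RT-PCR, fluorescent primer extension, HpaI digestion and capillary electrophoresis; bidirectional fitting versus DMSO baseline.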

The target of assay [3] is Aryl hydrocarbon receptor (Homo sapiens) (UniProt P35869). In words: ATG_Ahr_CIS: Attagene CIS-FACTORIAL HepG2 Assay for human Aryl Hydrocarbon Receptor (Ahr) (AID 2282930). The conditions noted are these: HepG2 AhR cis-factorial reporter transcription; actives raise or lower the signal. An outline of the steps: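 Reporter mRNA levels, quantified by RT-PCR and fluorescent capillary electrophoresis, reflect endogenous AhR transcriptional activity in HepG2 cells carrying transfected cis-promoter reporter constructs. Readout at 24 h post-dose; gain or loss fitted against DMSO baseline.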

Assay [4] can be described thus: ATG_AP_1_CIS: Attagene CIS-FACTORIAL HepG2 Assay for human Activator Protein 1 (AP-1) (AID 2282931). To be noted: HepG2 Attagene cis-factorial AP-1 reporter mRNA; actives raise or lower the signal. An outline of the steps:
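HepG2 cells transiently transfected with cis-element-driven multiplex reporter units; 24 h compound exposure. Reporter mRNA quantified by RT-PCR, FAM-labelled fragments resolved by capillary electrophoresis; bidirectional fit versus DMSO baseline.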

The nature of assay [5]: ATG_AP_2_CIS: Attagene CIS-FACTORIAL HepG2 Assay for human Activator Protein 2 (AP-2) (AID 2282932). The conditions noted are these: HepG2 AP-2 cis-reporter, Attagene transcription factor profiling; actives raise or lower the signal. The procedure, abridged:
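Transiently transfected HepG2 cells are exposed to chemical for 24 h. Reporter transcripts are then measured as fluorescence following RT-PCR and capillary separation, and gain- or loss-of-signal is fitted relative to DMSO.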

Assay [6] deals with Transcription factor E2F1 (Homo sapiens) (UniProt Q01094). In words: ATG_E2F_CIS: Attagene CIS-FACTORIAL HepG2 Assay for human E2F Transcription Factor 1 (AID 2282935). The conditions noted are these: HepG2 Attagene cis-reporter, E2F reporter RNA transcripts; actives raise or lower the signal. The procedure, abridged: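 Fluorescent RT-PCR products, digested with HpaI for 2 h at 37 C, are separated by capillary electrophoresis. Source RNA comes from transfected HepG2 cultures treated for 24 h.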

Assay [7] in a line: ATG_M_61_CIS: Attagene CIS-FACTORIAL HepG2 Assay for M61 Transcription Factor (Internal Marker) (AID 2282937). The conditions noted are these: HepG2 Attagene CIS-FACTORIAL M61 internal marker reporter; actives raise or lower the signal. The procedure, abridged: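 HepG2 cells transiently transfected with cis-element-driven multiple reporter transcription units, dosed for 24 h. Reporter mRNA measured by RT-PCR, 6-FAM primer-extension labelling, HpaI digestion and capillary electrophoresis; bidirectional fit versus DMSO baseline.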

Assay [8] addresses Retinoic acid receptor alpha (Homo sapiens) (UniProt P10276). Nature of the assay: ATG_DR5_RAR_CIS: Attagene CIS-FACTORIAL HepG2 Assay for human Retinoic Acid Receptor Alpha (RARE), DR5 submotif (AID 2282934).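 For AC50: reporter responds to endogenous RAR alpha beta and gamma in HepG2 not RARA alone.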 To be noted: HepG2 Attagene cis-factorial RARE DR5 reporter, mRNA; actives raise or lower the signal. The procedure, abridged:
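Reporter transcripts from a DR5-regulated unit, measured via RT-PCR plus capillary electrophoresis, reflect endogenous RAR activity in transiently transfected human HepG2 liver cells. Exposure lasted 24 h; gain or loss of signal scored against DMSO.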

A short description of assay [9]: ATG_E_Box_CIS: Attagene CIS-FACTORIAL HepG2 Assay for human Enhancer Box (E-box) (AID 2282936). The conditions noted are these: HepG2 E-box cis-reporter transcription, actives raise or lower the signal. The procedure, abridged:
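Fluorescent reporter fragments separated by capillary electrophoresis gave the signal; mRNA came from HepG2 cells transfected with cis-element reporters and treated 24 h. Curves fitted bidirectionally relative to DMSO controls.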

Assay [10] in a line: ATG_BRE_CIS: Attagene CIS-FACTORIAL HepG2 Assay for human Bone Morphogenetic Protein (BMP) Response Element (BRE) (AID 2282933). The conditions noted are these: HepG2 BMP response element reporter, Attagene transcription factor profiling; actives raise or lower the signal. The procedure, abridged: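 Multiplexed cis-reporter assay, HepG2, 24 h exposure. mRNA from reporter units quantified via RT-PCR/CE; DMSO baseline; bidirectional curve fit.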

A word on the AC50: it is the midpoint of the concentration-response curve, whichever way the signal moves.

Each structure is given as a SMILES string. Activity calls are given as the source filed them. Rule for the calls: active = hit-call score of the fitted dose curve at least 0.9, where 1 is the maximum; inactive = score below 0.9.

Aryl hydrocarbon receptor (Homo sapiens), sequence (P35869 whole entry, looked up): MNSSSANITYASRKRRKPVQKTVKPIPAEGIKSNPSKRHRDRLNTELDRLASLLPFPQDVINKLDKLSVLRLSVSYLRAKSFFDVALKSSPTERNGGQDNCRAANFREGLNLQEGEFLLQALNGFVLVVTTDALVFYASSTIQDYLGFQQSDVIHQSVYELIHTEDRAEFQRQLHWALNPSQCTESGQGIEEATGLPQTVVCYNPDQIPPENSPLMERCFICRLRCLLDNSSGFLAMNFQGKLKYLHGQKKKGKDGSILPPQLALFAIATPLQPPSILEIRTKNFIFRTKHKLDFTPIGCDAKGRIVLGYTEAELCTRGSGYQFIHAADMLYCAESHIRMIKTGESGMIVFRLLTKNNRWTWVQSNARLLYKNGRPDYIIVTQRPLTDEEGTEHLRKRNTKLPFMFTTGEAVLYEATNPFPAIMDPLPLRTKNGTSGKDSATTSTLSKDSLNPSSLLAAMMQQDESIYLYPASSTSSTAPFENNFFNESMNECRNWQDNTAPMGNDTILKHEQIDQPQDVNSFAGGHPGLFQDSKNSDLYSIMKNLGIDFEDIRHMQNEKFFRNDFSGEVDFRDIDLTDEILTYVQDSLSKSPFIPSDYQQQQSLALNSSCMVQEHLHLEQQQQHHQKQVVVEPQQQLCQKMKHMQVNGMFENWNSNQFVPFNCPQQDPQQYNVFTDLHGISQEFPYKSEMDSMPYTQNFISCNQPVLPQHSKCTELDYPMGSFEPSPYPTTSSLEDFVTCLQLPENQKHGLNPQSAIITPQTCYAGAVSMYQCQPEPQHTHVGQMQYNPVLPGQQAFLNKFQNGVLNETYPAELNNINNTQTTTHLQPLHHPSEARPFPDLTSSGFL
Retinoic acid receptor alpha (Homo sapiens), sequence (P10276 whole entry, looked up): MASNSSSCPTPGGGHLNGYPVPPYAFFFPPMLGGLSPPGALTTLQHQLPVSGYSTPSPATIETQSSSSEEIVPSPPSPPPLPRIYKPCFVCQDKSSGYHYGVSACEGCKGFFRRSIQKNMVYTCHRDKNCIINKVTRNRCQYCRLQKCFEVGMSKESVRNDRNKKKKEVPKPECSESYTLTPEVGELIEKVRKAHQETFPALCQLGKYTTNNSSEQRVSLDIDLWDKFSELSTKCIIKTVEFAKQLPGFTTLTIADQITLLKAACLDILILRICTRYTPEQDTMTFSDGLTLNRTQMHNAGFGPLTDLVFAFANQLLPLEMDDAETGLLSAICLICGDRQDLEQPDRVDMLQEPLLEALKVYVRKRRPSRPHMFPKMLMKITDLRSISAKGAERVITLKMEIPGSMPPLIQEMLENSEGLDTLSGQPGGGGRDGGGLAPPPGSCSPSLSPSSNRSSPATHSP
Transcription factor E2F1 (Homo sapiens), sequence (Q01094 whole entry, looked up): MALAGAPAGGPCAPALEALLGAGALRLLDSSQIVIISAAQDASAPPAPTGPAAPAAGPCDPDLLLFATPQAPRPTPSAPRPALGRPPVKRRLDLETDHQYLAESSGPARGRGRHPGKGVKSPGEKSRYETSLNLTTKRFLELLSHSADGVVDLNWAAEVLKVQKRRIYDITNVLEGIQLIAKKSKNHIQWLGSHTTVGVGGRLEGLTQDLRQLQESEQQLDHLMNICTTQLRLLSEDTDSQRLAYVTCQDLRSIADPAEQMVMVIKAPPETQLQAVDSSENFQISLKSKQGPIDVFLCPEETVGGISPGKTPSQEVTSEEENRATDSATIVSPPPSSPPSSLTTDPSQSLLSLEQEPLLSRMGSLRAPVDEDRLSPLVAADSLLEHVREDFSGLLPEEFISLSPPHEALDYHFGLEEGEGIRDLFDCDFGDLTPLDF

Consider `CCOC(=O)CP(=O)(OCC)OCC`, for which the call in assay [1], in assay [2], in assay [3], in [4], in assay [5] and in assay [6] was inactive. Also, in assay [7], the compound was called inactive.
Turning to `CCNc1nc(NC(C)(C)C)nc(SC)n1`, the AC50 is 65.6 µM (active) in [1], 152 µM (active) in assay [4] and 160 µM (active) in assay [9]. In addition, the outcome in assay [2], in assay [3], in assay [5], in assay [8], in assay [6] and in assay [7] was inactive.
For the compound `CCOP(=S)(OCC)Oc1nc(Cl)c(Cl)cc1Cl`, the AC50 was 26.1 µM (active) in assay [1]; 27.4 µM (active) in [2]; 2.35 µM (active) in assay [3]; 46.2 µM (active) in assay [4]; 48.6 µM (active) in [6]. Besides, the compound was called inactive in assay [5] and in [7].
On to `Nc1cccc2ccccc12`, for which the outcome in assay [1], in assay [4], in [5] and in assay [6] was inactive. Further, the half-maximal activity concentration (AC50) in assay [2] is 154 µM (active); in assay [3], 5.16 µM (active); in assay [9] it was 32.1 µM (active).
As for `CCCCC(CC)CO[N+](=O)[O-]` (centres undefined), the compound was classed as inactive in assay [1], in [2], in assay [3], in [4], in assay [5] and in assay [6]. The outcome in assay [9] and in [7] was inactive. The AC50 in assay [8] was 99.5 µM (active).
`O=C(OC1CCCCC1)c1ccccc1C(=O)OC1CCCCC1`: the AC50 in assay [1] was 74.7 µM (active); in assay [2], 13.7 µM (active); in [3], 17.4 µM (active); in assay [4], 38.1 µM (active); in assay [6], 187 µM (active). The result in [5], in [8], in [9] and in [7] was inactive.
As for `NC(=O)O`, the compound was classed as inactive in assay [1], in assay [2], in assay [3], in [4], in assay [5] and in assay [10]. Further, the compound was called inactive in [6] and in assay [7].
`C[C@H]1CCCC(=O)CCC/C=C/c2cc(O)cc(O)c2C(=O)O1`: the AC50 in [1] is 31.1 µM (active); in [3], 22.5 µM (active); in assay [10] it was 64.5 µM (active). The compound was called inactive in [2], in [4], in assay [5], in [6], in assay [9] and in assay [7].
As for `Cc1cc(Cl)ccc1O[C@H](C)C(=O)O`, the outcome in assay [1], in assay [2], in assay [3], in [5], in [10] and in assay [8] was inactive. For the same compound, the result in [6] and in assay [9] was inactive.
Turning to `COc1ccc(OC)c(C=O)c1`, the call in [1], in assay [2], in [3], in assay [4], in assay [5] and in assay [8] was inactive. Moreover, the compound was called inactive in assay [6], in assay [9] and in assay [7].
Consider `COP(=S)(OC)Oc1ccc(S(=O)(=O)N(C)C)cc1`, for which the compound was called inactive in assay [1], in [2], in [3], in assay [5], in assay [10] and in assay [8]. Besides, the compound was classed as inactive in assay [6] and in assay [9].
With `O=C(CCl)CCl`, the AC50 in assay [1] is 54 µM (active); in [2], 23.3 µM (active); in [5] it was 33.4 µM (active); in assay [9], 30.1 µM (active). Further, the compound was classed as inactive in assay [3], in assay [4], in [10], in assay [6] and in [7].
Consider `ClCCBr`, for which the result in [1], in [2], in assay [3], in [4], in assay [5] and in [10] was inactive. The outcome in [6] and in assay [7] was inactive.
As to `COc1ccc(C=O)cc1`, the call in [1], in assay [2], in assay [3], in assay [4], in assay [5] and in assay [10] was inactive. In addition, the call in assay [6], in assay [9] and in [7] was inactive.
Turning to `O=C(Nc1ccc2[nH]ccc2c1)c1cc2cc(F)ccc2n1Cc1cccc(F)c1`, the AC50 in assay [1] was 11 µM (active); in assay [2] it was 7.44 µM (active); in assay [4], 7.29 µM (active). The compound was called inactive in assay [3], in [5], in assay [8] and in assay [6].
For `C(=NC1CCCCC1)=NC1CCCCC1`, the result in [1], in assay [3], in assay [4], in assay [5], in [8] and in assay [6] was inactive. Also, the compound was called inactive in assay [7]. The AC50 in assay [2] and in [9] was 33.4 µM (active) in each case.
For the compound `Oc1c(I)cc(I)cc1I`, the AC50 in assay [1] is 49.3 µM (active); in assay [3] it was 34.5 µM (active); in assay [5], 63.7 µM (active); in assay [9], 4.99 µM (active). The compound was classed as inactive in assay [2], in assay [4], in assay [8] and in assay [6].
In the case of `c1ccc(N=NNc2ccccc2)cc1`, the result in assay [1], in assay [5], in assay [8], in [6], in assay [9] and in assay [7] was inactive. In addition, the results for the half-maximal activity concentration (AC50) in assay [2], in assay [3] and in [10] were 115 µM (active), 5.92 µM (active) and 123 µM (active), respectively.
As to `COc1ccc(C=O)cc1OC`, the compound was called inactive in assay [1], in assay [2], in assay [3], in assay [5], in [8] and in assay [6]. Also, the result in assay [9] and in assay [7] was inactive.
In the case of `Cc1ccc2ccccc2c1C`, the compound was classed as inactive in assay [1], in assay [2], in assay [5], in assay [10], in assay [8] and in [6]. In addition, the result in assay [9] and in assay [7] was inactive. Besides, the AC50 in assay [3] was 6.24 µM (active).
Consider `CC(=O)c1cc(C(C)(C)C)cc2c1CCC2(C)C`, for which the AC50 in [1] is 62.5 µM (active); in assay [2] it was 26.1 µM (active); in assay [5], 161 µM (active); in assay [6] it was 171 µM (active). Besides, the compound was called inactive in assay [3], in assay [10], in [9] and in [7].

(Values after PubChem BioAssay (EPA / NIEHS).)
